Screening results: PubChem, National Center for Advancing Translational Sciences (NCATS)
The entries come from a sample that favours hits as a whole.
HT1080 IDH1KD tx = kills HT-1080 cells with IDH1 knockdown; HT-1080 IDH1 knockdown viability, ATP luminescence, 48 h; Potency, µM (series often up to 46.1 µM), without a hit: at the highest dose activity, negative = toxicity, actives largely listed as cytotoxic; 360,000 compounds, 2% hits; AID 686971;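 note: potency is the fitted concentration of half-maximal effect; 0% = DMSO wells and -100% = cell-free medium wells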
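In this qHTS, HT-1080 cells depleted of IDH1 are exposed for 48 h at 37 °C to compound titrations. Toxicity is scored from CellTiter-Glo luminescence, with DMSO as full viability and medium alone as none.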
DT40 TDP1 CPT = DT40-hTDP1 cell growth loss with CPT; chicken DT40 Tdp1-/-;hTDP1 cells + 20 nM CPT, ATP luminescence, 48 h; AID 686979; 420,000 compounds, 12% hits; Potency, µM (series often up to 46.2 µM), for inactives: at the highest dose activity change, negative = growth inhibition, usual class: inhibitors; note: potency is the fitted concentration of half-maximal effect; nearly all actives have a fitted effect of over 55% in size
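Chicken DT40 Tdp1-/- cells stably complemented with human TDP1 were seeded at 400 cells/well in medium containing 20 nM camptothecin, exposed to pin-transferred compounds, and grown at 37 °C for at least 48 hr. Viability was read as ATP luminescence.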
TDP1 cell noCPT = qHTS for Inhibitors of human tyrosyl-DNA phosphodiesterase 1 (TDP1): qHTS in cells in absence of CPT. DT40 Tdp1-/- hTDP1 cells, no CPT, ATP luminescence, 48 h. Potency, µM (titrated, usually from 46.2 µM), for the others: at the highest dose activity change, negative = growth inhibition, most hits filed as inhibitors. 420,000 compounds, 15% hits; note: potency is the fitted concentration of half-maximal effect; nearly all actives have a fitted effect of over 55% in size
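Chicken DT40 Tdp1-/- cells complemented with human TDP1, screened without camptothecin (DMSO vehicle only), 400 cells/well. Compounds pin-transferred, cells incubated at 37 °C for at least 48 hr. Growth read as ATP-dependent luminescence (CellTiter-Glo, 30 min at RT).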
HT1080NT lethal = kills 2HG-producing HT-1080-NT fibrosarcoma cells | HT-1080-NT fibrosarcoma viability, CellTiter-Glo ATP luminescence, 48 h | Potency, µM (series often up to 46.1 µM), without a hit: at the highest dose activity, negative = less viability, most hits filed as cytotoxic | 360,000 compounds, 1.6% hits;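 note: NT is the 2HG producing partner of a matched IDH1 knockdown line; potency is the fitted concentration of half-maximal effect; 0% = DMSO-treated cells and -100% = media-only wells without cells; nearly all actives have a fitted effect of over 55% in size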
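A 48-hour cytotoxicity screen used HT-1080-NT cells plated 2 hours before compound delivery. ATP-based CellTiter-Glo luminescence measured viability, normalized to DMSO and no-cell controls.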
12-LOX inh = ALOX12 (human) lipoxygenase inhibition; purified 12hLO, xylenol orange hydroperoxide absorbance; Potency, µM (titrated, usually from 108 µM), for inactives: at the top dose activity change, negative = inhibition, usual class: inhibitors; 580,000 compounds, 1.1% hits; note: potency is the fitted concentration of half-maximal effect
Target sequence (P18054 whole entry, looked up): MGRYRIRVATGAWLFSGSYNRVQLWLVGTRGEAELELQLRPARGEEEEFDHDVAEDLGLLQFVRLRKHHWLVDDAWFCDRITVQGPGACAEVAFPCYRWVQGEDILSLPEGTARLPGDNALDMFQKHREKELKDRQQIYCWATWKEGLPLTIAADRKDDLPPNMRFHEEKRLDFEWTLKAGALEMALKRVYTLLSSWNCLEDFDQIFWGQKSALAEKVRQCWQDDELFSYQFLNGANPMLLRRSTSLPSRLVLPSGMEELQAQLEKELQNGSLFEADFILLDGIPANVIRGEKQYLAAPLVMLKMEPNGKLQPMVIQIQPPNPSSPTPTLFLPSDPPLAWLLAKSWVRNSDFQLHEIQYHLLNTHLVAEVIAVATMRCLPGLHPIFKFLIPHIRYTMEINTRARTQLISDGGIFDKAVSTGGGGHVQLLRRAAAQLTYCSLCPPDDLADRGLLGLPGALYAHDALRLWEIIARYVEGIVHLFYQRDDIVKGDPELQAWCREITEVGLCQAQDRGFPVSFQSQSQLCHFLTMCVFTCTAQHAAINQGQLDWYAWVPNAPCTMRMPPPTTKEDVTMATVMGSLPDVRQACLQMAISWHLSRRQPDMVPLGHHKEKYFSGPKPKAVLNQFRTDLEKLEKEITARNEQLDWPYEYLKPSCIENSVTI
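Purified human 12hLO (150 nM final) in 25 mM Hepes, 0.01% Triton X-100, pH 7.0 was preincubated 15 min at room temperature with compound. Then 40 uM arachidonic acid was added, 30 min. Hydroperoxide was read by Fe-XO absorbance ratio 573/405 nm.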
IL-1B inflam inh = blocks inflammasome-driven IL-1 beta release; AID 743279; activity change, % at 57.5 µM; THP-1 LPS/ATP IL-1B secretion, AlphaLISA, 16 h; active compounds read low; 360,000 compounds, 4.7% hits; in the data active = activity change below about -50%; inconclusive = mostly about -30% to -49%
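THP-1 cells pretreated 1 hr with compounds (up to 57.5 uM final), then stimulated with LPS (250 ng/mL final) plus ATP (1.25 mM final); secreted IL-1B measured by AlphaLISA after 16 hr, decreased signal indicating inhibition.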
* hit, by the source's call; ? = inconclusive; . = not tested or not shown; [ ] = another dose, or the depositor's remark. Unless noted, calls come from the whole dose curve; as a rule, active = well fitted curve in the direction sought with a large enough effect; inconclusive = small, poorly fitted or top-dose-only effect, or another doubt; inactive = no such curve, though single readings can be large; an effect the other way counts as inactive or inconclusive. Unless noted, % is set by controls: 0 for no effect and ±100 for the full control effect.

SMILES | HT1080 IDH1KD tx | DT40 TDP1 CPT | TDP1 cell noCPT | HT1080NT lethal | 12-LOX inh | IL-1B inflam inh
CCOC(=O)c1c(NC(=O)c2ccccc2Br)sc2c1CCc1ccccc1-2 | 1% | ? | 18µM* | 4% | ? | 6
c1ccc(CCCN2CCN(c3ccccn3)CC2)cc1 | -2% | -9% | 0% | -13% | 4.5µM* | -9
CCOC(=O)c1c(-c2ccccc2)oc2ccc(OCC(O)CNCCN(C)C)cc12 (stereo not drawn) | 13µM* | 16µM* | ? | 18µM* | -6% | -103*
Cc1c(C(=O)NCCC2=CCCCC2)oc2ccc(S(=O)(=O)N3CCOCC3)cc12 | -28% | ? | 21µM* | -9% | 43% | ?
NC(=NC(=O)c1ccccc1)N1CCN(C(c2ccccc2)c2ccccc2)CC1 | 13% | 21µM* | ? | 21% | 0% | -26
Cc1nc2ncccn2c1C(=O)N[C@H]1[C@H]2CCO[C@H]2[C@@H]1N(C)C | . | . | . | . | 38% | .
COc1ccc(-c2csc(NC(=O)c3ccccc3F)n2)cc1 | 3% | -4% | ? | 7% | -6% | 29
O=C(NCCCN1CCOCC1)c1ccc(Sc2cccc(Cl)c2)c([N+](=O)[O-])c1 | -5% | ? | 21µM* | -8% | ? | ?
COc1ccccc1-c1cc(C(=O)N2CCCC2)nc2c1cnn2C | . | . | . | . | 9%[6.33 µM] | .
O=C(NCc1ccccn1)c1ccc2c(c1)CC(=O)N2Cc1ccc(F)cc1 | . | . | . | . | 1% | .
COc1cc2c(cc1OC)C(C)N(C(=S)NC(=O)c1ccccc1)CC2 (stereo not drawn) | -8% | ? | 21µM* | -24% | -16% | 30
Cc1ccc2c(c1)COc1c3ccc(C(=O)NCC4CC4)cc3nn1-2 | -8% | ? | 21µM* | -15% | 9% | 3
COCCNc1nc(-c2c(C)noc2C)nc2ccccc12 | . | -22% | -17% | . | -14% | .
CCC(=O)Nc1nc(-c2ccc3c(c2)OCCO3)cs1 | -1% | ? | -21% | -4% | -33% | ?
CCCC(=O)N(CC(=O)Nc1sc(C)c(C)c1C(N)=O)Cc1ccccc1 | 1% | 12µM* | 6.5µM* | 0% | 11% | 0
CN1C(=O)C2(CCN(C(=O)C3CCCC3)CC2)c2ccccc21 | . | . | . | . | 34% | .
COc1ccccc1CNC(=O)CCC1N=C2c3ccccc3N=C(SCC(=O)NCCc3ccc(OC)c(OC)c3)N2C1=O (stereo not drawn) | . | 18µM* | ? | . | -25% | .
Cc1cc(C)n(-c2nc3ccccc3nc2Nc2ccc(F)cc2F)n1 | . | . | . | . | 21% | .
Cc1ccc(NC(=O)c2ccc(N3CCOCC3)c([N+](=O)[O-])c2)cc1S(=O)(=O)N1CCOCC1 | -15% | 9.2µM* | 7.3µM* | -3% | 2% | -78*
COC(=O)c1ccccc1NC(=O)Cn1ccn2nc(-c3ccc(F)cc3)c(CO)c2c1=O | . | . | . | . | -14% | .
CCOC(=O)N1CCC(Nc2c(Nc3ccc(F)cc3)c(=O)c2=O)CC1 | -1% | -18% | -11% | -13% | -26% | 31
COc1cccc(CN2C(=O)c3ccccc3S2(=O)=O)c1 | -2% | 14% | -17% | -1% | 29% | 21
COCc1cc(C)n(CC(=O)Nc2cc(C)c(C)cc2Br)c(=O)c1C#N | . | . | . | . | -2% | .
O=C(Nc1ccc(Cl)cc1)c1cc(S(=O)(=O)N2CCCCC2)ccc1N1CCOCC1 | -4% | -29% | ? | -7% | ? | -11
Cn1c(N2CCN(S(=O)(=O)c3ccc(F)cc3)CC2)nc2ccccc21 | -20% | ? | ? | -17% | 3% | 0
SMILES | HT1080 IDH1KD tx | DT40 TDP1 CPT | TDP1 cell noCPT | HT1080NT lethal | 12-LOX inh | IL-1B inflam inh
CC(C)(Oc1nn(Cc2cccc(Cl)c2)c2ccccc12)C(=O)NCc1ccncc1 | . | . | . | . | -2%[176 µM] | .
CCCc1cc(=O)oc2c(C)c(OCC(=O)c3ccccc3)ccc12 | . | . | . | . | -2% | .
Cc1ccccc1CC(=O)Nc1ccccc1NS(C)(=O)=O | . | . | . | . | -28% | .
CC(=O)Nc1ccc(CN(C)c2c(C)nc3ccc(C(=O)NC4CCN(Cc5ccccc5)CC4)cn23)cc1 | ? | ? | ? | ? | 20% | -11
CC(C)c1ccc(NC(=O)C(C)N2CCN(C(=O)c3ccco3)CC2)cc1 (stereo not drawn) | . | . | . | . | -7% | .
Cc1ccc(Sc2sc(=O)n(C)c2S(=O)(=O)c2ccc(C)cc2)cc1 | 4% | ? | 21µM* | 16% | -5% | 4
CC(=O)c1ccc(N2CCN(C(=O)c3cc4ccc5cccnc5c4[nH]3)CC2)cc1 | . | 15µM* | 18µM* | . | -6% | .
COc1cc(C(=O)NCCN2C(=O)S/C(=C\c3ccc(F)cc3)C2=O)ccc1OCC(=O)N1CCOCC1 | 14% | 16µM* | 15µM* | ? | . | -1
CCOC(=O)Cn1nc(/C=C/c2ccc(OC)cc2)ccc1=O | -3% | -19% | -27% | 0% | 0% | -29
O=C(NCc1ccc(F)cc1)C1CCc2nnc(-c3ccc(Cl)cc3Cl)n21 (stereo not drawn) | . | . | . | . | -2%[6.33 µM] | .
O=C(N/N=C/c1cccc2ccccc12)c1ccccc1Cl | -18% | -7% | -4% | -11% | ? | -51*
CN1C=C/C(=C\c2cc[n+](C)c3ccccc23)c2ccccc21 | 6.5µM* | 0.21µM* | 0.0082µM* | ? | ? | -71*
COc1ccccc1-n1cc(-c2ccc([N+](=O)[O-])cc2)[nH]c1=S | -11% | 1% | ? | -16% | 0% | -5
O=C(N/N=C/c1ccc(O)cc1O)c1ccc(NC(=O)C2CCCCC2)cc1 | 9.2µM* | 6.5µM* | 7.3µM* | ? | -5% | 267
Nc1nnnn1CC(=O)N/N=C/c1cc([N+](=O)[O-])ccc1Cl | 1% | 15µM* | 10µM* | -12% | -5% | 6
Cn1nc(C(=O)NCc2ccccc2)c2c1-c1ccccc1SC2 | . | ? | ? | . | 34% | .
Cc1cc(C)nc(Sc2nc(Cl)nc(N(c3ccccc3)c3ccccc3)n2)n1 | 4% | ? | ? | -3% | 0% | -97*
COc1ccc(CC(=O)N2CCC(CCC(=O)Nc3ccccc3)CC2)cc1 | -16% | -23% | ? | 0% | 2% | 0
S=C(NCCCc1cnc[nH]1)NCCCN(Cc1ccc(Cl)cc1)c1ncc(Br)cn1 | . | 13µM* | 7.9µM* | . | . | .
CC(C)Cc1ccc(C(C)CC2=CCC(CN(C)C)C2=O)cc1 (stereo not drawn) | ? | 4.6µM* | 4.6µM* | ? | -27% | 0
Cc1cc(C(=O)N2CCN(C(c3ccccc3)c3ccccc3)CC2)on1 | -6% | 8.2µM* | 23µM* | -7% | 12% | -17
CC(C)(C)C1CCC(=NNC(=O)C2CC2)CC1 (stereo not drawn) | . | . | . | . | 9% | .
CCC(=O)N1c2ccc(S(=O)(=O)NC3CCCCC3)cc2CC1C (stereo not drawn) | -7% | 21µM* | ? | -5% | -7% | 28
